Test results published in PubChem BioAssay (NCI).
About 83,000 compounds went through this panel and 20% of them were active in at least one assay; those are over-represented in the sample as a whole.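 Single-dose data. Exposure time 48 hours. Values below 10 considered active.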 The source made the active and inactive calls.

What was measured:
Assay in all cases: NCI-60 one-dose screen, 48 h (100 = growth as untreated, 0 = no growth, -100 = all killed)
SN12C renal = details: 10 µM
UO-31 renal = details: 10 µM
TK-10 renal = details: 10 µM unless noted
ACHN renal = details: 10 µM
CAKI-1 renal = details: 10 µM
MOLT-4 leukemia = details: 10 µM
A498 renal = details: 10 µM
CCRF-CEM leukemia = details: 10 µM

Measured: growth

O=C(Nc1ccccc1)OCCc1ccccc1
inactive: SN12C renal 95.3% | UO-31 renal 103% | TK-10 renal 95.2% | ACHN renal 104% | CAKI-1 renal 88.5% | MOLT-4 leukemia 101%

Cc1c(O)cnc2nn(-c3ccccc3)c(=N)n12
inactive: SN12C renal 97.7% | UO-31 renal 94.5% | TK-10 renal 109% | ACHN renal 96.7% | CAKI-1 renal 102% | A498 renal 106% | MOLT-4 leukemia 104%

O=C1OC(=O)C2C1C1(Cl)C(Cl)=C(Cl)C2(Cl)C2C(=O)OC(=O)C21 (configuration not stated)
inactive: SN12C renal 105% | UO-31 renal 84.4% | TK-10 renal 93% | ACHN renal 105% | CAKI-1 renal 106% | A498 renal 107% | MOLT-4 leukemia 105%

CC(C)=C(NC(=O)c1ccccc1)C(=O)O
active: CCRF-CEM leukemia 7.71%
inactive: UO-31 renal 101% | TK-10 renal 106% | ACHN renal 106% | CAKI-1 renal 103% | A498 renal 90.5% | MOLT-4 leukemia 12.1%

N#Cc1ccc(OC(=O)Nc2ccc(Cl)c(Cl)c2)cc1
inactive: SN12C renal 79.5% | UO-31 renal 60.6% | TK-10 renal 90.7% | ACHN renal 50.8% | CAKI-1 renal 35.8% | A498 renal 106% | MOLT-4 leukemia 79.9%

O=C(NCCNC(=O)c1ccc(Cl)cc1Cl)c1ccc(Cl)cc1Cl
inactive: SN12C renal 87.1% | UO-31 renal 90.9% | TK-10 renal 120% | ACHN renal 110% | CAKI-1 renal 84.4% | A498 renal 104% | MOLT-4 leukemia 96.6%

CCCNc1ccc(C2=NCCCN2)cc1
inactive: SN12C renal 109% | UO-31 renal 81.7% | ACHN renal 102% | CAKI-1 renal 101% | A498 renal 71.7% | CCRF-CEM leukemia 99.1% | MOLT-4 leukemia 93.7%

COc1ccccc1N1CCN(C(=S)Nc2ccccc2)CC1
inactive: SN12C renal 100% | UO-31 renal 75.3% | TK-10 renal 95.6% | ACHN renal 100% | MOLT-4 leukemia 78.7%

O=C(O)CSCSCC(=O)O
inactive: SN12C renal 104% | UO-31 renal 92.3% | TK-10 renal 93.6% | ACHN renal 101% | CAKI-1 renal 96.9% | A498 renal 80.4% | MOLT-4 leukemia 101%

CSC(=N\N=C\c1ccc(N(C)C)cc1)/N=C/N(C)C
inactive: SN12C renal 108% | UO-31 renal 101% | TK-10 renal 131% | ACHN renal 101% | CAKI-1 renal 104% | A498 renal 97% | MOLT-4 leukemia 101%

Cc1cc(O)ccc1O
inactive: SN12C renal 95.3% | UO-31 renal 94.4% | TK-10 renal 123% | ACHN renal 105% | A498 renal 103% | CCRF-CEM leukemia 19.1% | MOLT-4 leukemia 65%

CC(C)(C)c1cc(O)c(C(C)(C)C)cc1O
inactive: SN12C renal 87.4% | UO-31 renal 90.3% | ACHN renal 92.4% | CAKI-1 renal 84.4% | A498 renal 58.5% | CCRF-CEM leukemia 80.4% | MOLT-4 leukemia 73.2%

O=C(Cc1ccc(OCc2ccccc2)cc1)NCc1ccc2c(c1)OCO2
inactive: SN12C renal 89.9% | UO-31 renal 73.7% | TK-10 renal 77% | ACHN renal 104% | CAKI-1 renal 32.5% | MOLT-4 leukemia 55.2%

C/C(=N\O)C1(O)CCCCC1
inactive: SN12C renal 101% | UO-31 renal 96.8% | ACHN renal 97.7% | CAKI-1 renal 99.3% | A498 renal 99.1% | CCRF-CEM leukemia 99.4% | MOLT-4 leukemia 89.8%

COc1ccc(/C=C/c2cccc[n+]2C)cc1
inactive: SN12C renal 110% | UO-31 renal 64.9% | ACHN renal 91% | CAKI-1 renal 63% | A498 renal 71% | MOLT-4 leukemia 102%

N#CC(=Nc1cccc(F)c1)C1=C(O)c2ccccc2C1=O
inactive: SN12C renal 82.8% | UO-31 renal 78.6% | TK-10 renal 110% | ACHN renal 87.1% | CAKI-1 renal 47% | A498 renal 79.4% | MOLT-4 leukemia 96.5%

S=C1NCc2cncnc2N1
inactive: SN12C renal 107% | UO-31 renal 88.8% | TK-10 renal 97.8% | ACHN renal 93% | CAKI-1 renal 85.5% | A498 renal 104% | MOLT-4 leukemia 95.6%

CC(CN1CCCCC1)NC(=O)c1scnc1-c1ccccc1 (configuration not stated)
inactive: SN12C renal 106% | UO-31 renal 83.7% | TK-10 renal 98.1% | ACHN renal 109% | CAKI-1 renal 87.3% | MOLT-4 leukemia 104%

O=S(=O)(O)c1cc(O)c2c(N=Cc3ccccc3O)c(S(=O)(=O)O)ccc2c1
inactive: SN12C renal 109% | UO-31 renal 73.2% | TK-10 renal 118% | ACHN renal 101% | CAKI-1 renal 96.2% | A498 renal 107% | MOLT-4 leukemia 99.2%

COc1cccc(COC(=O)Nc2ccccc2)c1OC
inactive: SN12C renal 96.9% | UO-31 renal 99.5% | TK-10 renal 107% | ACHN renal 104% | CAKI-1 renal 88.5% | A498 renal 105% | MOLT-4 leukemia 100%

CC(CC(=O)c1ccccc1)c1ccccc1 (configuration not stated)
inactive: SN12C renal 107% | UO-31 renal 95.4% | TK-10 renal 90.1% | ACHN renal 115% | CAKI-1 renal 106% | CCRF-CEM leukemia 98.4% | MOLT-4 leukemia 103%

CCCCCC(C)(CC(=O)O)CC(=O)O
inactive: SN12C renal 110% | UO-31 renal 97.6% | TK-10 renal 111% | ACHN renal 103% | CAKI-1 renal 116% | A498 renal 113% | CCRF-CEM leukemia 107% | MOLT-4 leukemia 103%

O=C(O)c1cccc([N+](=O)[O-])c1O
inactive: SN12C renal 102% | UO-31 renal 86.1% | ACHN renal 104% | CAKI-1 renal 99% | A498 renal 109% | CCRF-CEM leukemia 100% | MOLT-4 leukemia 99.5%

CC1CCC2C(C)(C)C3CC12CC1OC13C (configuration not stated)
inactive: SN12C renal 97.1% | UO-31 renal 109% | TK-10 renal 104% | ACHN renal 103% | CAKI-1 renal 98.5% | A498 renal 94% | CCRF-CEM leukemia 112% | MOLT-4 leukemia 110%

CCCCC(=O)c1ccc(OC)cc1
inactive: SN12C renal 105% | UO-31 renal 97% | ACHN renal 96.3% | CAKI-1 renal 99.2% | A498 renal 84.1% | CCRF-CEM leukemia 92.1% | MOLT-4 leukemia 104%

C=CCNc1ccccc1
inactive: SN12C renal 94.1% | TK-10 renal 95.7% | ACHN renal 101% | CAKI-1 renal 114% | A498 renal 119% | CCRF-CEM leukemia 93.6% | MOLT-4 leukemia 95.4%

O=C(OCC(O)C1OC(c2ccccc2)OC(COC(=O)c2ccccc2)C1O)c1ccccc1 (configuration not stated)
inactive: SN12C renal 99.6% | UO-31 renal 93.2% | TK-10 renal 99.6% | ACHN renal 106% | CAKI-1 renal 85.3% | MOLT-4 leukemia 102%

O=C1OC(c2ccc(F)cc2)CC1CN1CCOCC1 (configuration not stated)
inactive: SN12C renal 102% | UO-31 renal 83.5% | TK-10 renal 83.2% | ACHN renal 105% | CAKI-1 renal 85.8% | MOLT-4 leukemia 102%

COC(=O)Nc1cccc(Cl)c1OC
inactive: SN12C renal 112% | UO-31 renal 95.6% | TK-10 renal 120% | ACHN renal 99.8% | CAKI-1 renal 94.5% | A498 renal 61.9% | MOLT-4 leukemia 103%

COc1cc(/C=C/C(=O)c2ccccc2)cc(OC)c1OC
inactive: SN12C renal 53.3% | UO-31 renal 49.7% | TK-10 renal 112% | ACHN renal 51.1% | MOLT-4 leukemia 28.8%
active: CAKI-1 renal -23.3%

CC(=O)c1ccc2c(ccc3ccccc32)c1
inactive: SN12C renal 102% | UO-31 renal 100% | ACHN renal 110% | CAKI-1 renal 107% | A498 renal 92.8% | CCRF-CEM leukemia 86.2% | MOLT-4 leukemia 93%

Cc1cc(=O)n(-c2ccc(F)cc2)[nH]1
inactive: SN12C renal 104% | UO-31 renal 83.3% | TK-10 renal 136% | ACHN renal 96% | CAKI-1 renal 98.9% | A498 renal 99.7% | MOLT-4 leukemia 99.7%

COC(=O)CCCCC1=CCC2C(=O)C=C(O)C2C1 (configuration not stated)
inactive: SN12C renal 102% | UO-31 renal 89.9% | TK-10 renal 96.4% | ACHN renal 98.9% | MOLT-4 leukemia 82.7%

C/C(=C\c1cc(Cl)ccc1OCC(=O)O)[N+](=O)[O-]
inactive: SN12C renal 122% | UO-31 renal 90.5% | TK-10 renal 116% | ACHN renal 106% | CAKI-1 renal 93.2% | A498 renal 144% | CCRF-CEM leukemia 80.1% | MOLT-4 leukemia 96.9%

N#Cc1ccc(NC(=O)Nc2cccc(C#N)c2)cc1
inactive: SN12C renal 94% | UO-31 renal 75.6% | TK-10 renal 113% | ACHN renal 92.5% | A498 renal 86% | CCRF-CEM leukemia 72.4% | MOLT-4 leukemia 78.7%
